Results reported in PubChem BioAssay (NCATS).
Where “and” joins values, the source holds several entries; their conditions need not be identical. Equal entries are not always repeated. Records with an inconclusive call do not appear. Calls of active or inactive are those of the source. Calls follow the shape of the dose curve; as a rule, active = well fitted curve in the direction sought with a large enough effect; inconclusive = small, poorly fitted or top-dose-only effect, or another doubt; inactive = no such curve, though single readings can be large; an effect the other way counts as inactive or inconclusive.

Key:
C33A = experiment: Primary qHTS to identify gynecologic anti-cancer compounds using libraries of approved drugs and bioactive compounds (AID 1345084); conditions: Gynecologic cancer cell panel viability, ATPlite luminescence, 48 h; series mostly up to 57.5 µM; also: nearly all actives have a fitted effect of over 55% in size; also: potency is read from the fitted curve at half-maximal effect
Summary of the method: (§1)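 In this quantitative HTS, cell killing is estimated from loss of ATP-dependent luciferase light. Cells see five compound concentrations over a 48 h exposure.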

CASKI = experiment: as above; conditions: Gynecologic cancer cell panel viability, ATPlite luminescence, 48 h; series mostly up to 57.5 µM
Summary of the method: as §1

Es-2 = experiment: as above; conditions: Gynecologic cancer cell panel viability, ATPlite luminescence, 48 h; series mostly up to 57.5 µM
Summary of the method: as §1

HeLa = experiment: as above; conditions: Gynecologic cancer cell panel viability, ATPlite luminescence, 48 h; series mostly up to 57.5 µM
Summary of the method: as §1

Hek293T = experiment: as above; conditions: Gynecologic cancer cell panel viability, ATPlite luminescence, 48 h, control line for the selectivity index; series mostly up to 57.5 µM
Summary of the method: as §1

PA-1 = experiment: as above; conditions: Gynecologic cancer cell panel viability, ATPlite luminescence, 48 h; series mostly up to 57.5 µM
Summary of the method: as §1

Tov-21-G = experiment: as above; conditions: Gynecologic cancer cell panel viability, ATPlite luminescence, 48 h; series mostly up to 57.5 µM
Summary of the method: as §1

Tov112D = experiment: as above; conditions: Gynecologic cancer cell panel viability, ATPlite luminescence, 48 h; series mostly up to 57.5 µM
Summary of the method: as §1

astro = experiment: Drug repurposing screens with cells derived from glioblastoma tumor samples (AID 1345199); conditions: viability, ATP luminescence, 48 h; series mostly up to 45.9 µM; also: nearly all actives have a fitted effect of over 40% in size; also: potency is read from the fitted curve at half-maximal effect; as to activity, negative = cell killing: % is scaled to controls: 0 for no effect and ±100 for the full control effect
Summary of the method: (§2)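 Four patient lines of CD133+ GBM neurospheres were screened at several concentrations; hits were retested in those lines plus three slower-growing GBM lines, using 48-hour treatment and ATP-based viability.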

CAOV3 = experiment: Primary qHTS to identify gynecologic anti-cancer compounds using libraries of approved drugs and bioactive compounds (AID 1345084); conditions: Gynecologic cancer cell panel viability, ATPlite luminescence, 48 h; series mostly up to 57.5 µM; also: nearly all actives have a fitted effect of over 55% in size; also: potency is read from the fitted curve at half-maximal effect
Summary of the method: as §1

JEG-3 = experiment: as above; conditions: Gynecologic cancer cell panel viability, ATPlite luminescence, 48 h; series mostly up to 57.5 µM
Summary of the method: as §1

OV90 = experiment: as above; conditions: Gynecologic cancer cell panel viability, ATPlite luminescence, 48 h; series mostly up to 57.5 µM
Summary of the method: as §1

SKOV3 = experiment: as above; conditions: Gynecologic cancer cell panel viability, ATPlite luminescence, 48 h; series mostly up to 57.5 µM
Summary of the method: as §1

[1] = Drug repurposing screens with cells derived from glioblastoma tumor samples (AID 1345199); conditions: GBM patient neurospheres viability, ATP luminescence, 48 h; also: nearly all actives have a fitted effect of over 40% in size; also: potency is read from the fitted curve at half-maximal effect; as to activity, negative = cell killing: % is scaled to controls: 0 for no effect and ±100 for the full control effect
Summary of the method: as §2

NIH3T3 = experiment: qHTS assay to identify novel small-molecules to repurpose for Merkel cell carcinoma treatment (AID 1296009); conditions: MCC and control cell lines, CellTiter-Glo viability, 72 h; at 44.8 µM (top of the series) unless noted; also: nearly all actives have a fitted effect of over 60% in size
Summary of the method: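 Cells were incubated with compound for 72 hr at 37 degree celsius before CellTiter-Glo addition. Luminescence was normalized with no-cell wells as full cytotoxicity and DMSO as baseline.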

[2] = at 45.9 µM (top of the series), tumour line B
[3] = at 45.9 µM (top of the series), tumour line D
[4] = at 46.1 µM (top of the series), tumour line C

COc1ccc(/C=C/C(=O)Nc2ccccc2C(=O)O)cc1OC
inactive: Potency (C33A) | Potency (CASKI) | Potency (Es-2) | Potency (HeLa) | Potency (Hek293T) | Potency (PA-1) | Potency (Tov-21-G) | Potency (Tov112D)
active: Potency (astro) 17.8 µM

NC(=O)C(c1ccccc1)(c1ccccc1)[C@@H]1CCN(CCc2ccc3c(c2)CCO3)C1
inactive: Potency (C33A) | Potency (CAOV3) | Potency (CASKI) | Potency (Es-2) | Potency (HeLa) | Potency (Hek293T) | Potency (JEG-3) | Potency (PA-1) | Potency (Tov-21-G) | Potency (Tov112D)

CN1[C@@H]2CC[C@H]1CC(OC(=O)C(CO)c1ccccc1)C2 (stereo partly drawn)
inactive: Potency (C33A) | Potency (CAOV3) | Potency (CASKI) | Potency (Es-2) | Potency (HeLa) | Potency (Hek293T) | Potency (JEG-3) | Potency (OV90) | Potency (PA-1) | Potency (SKOV3) | Potency (Tov-21-G) | Potency (Tov112D) | activity, negative = cell killing [1, 2] -12.1% and -3.29% | activity, negative = cell killing [1, 3] -9.67% and -14.2% | activity, negative = cell killing [1, 4] 4.75% and 11.7% | Potency (astro)

CCNC(=O)[C@H]1O[C@@H](n2cnc3c(N)nc(NCCc4ccc(CCC(=O)O)cc4)nc32)[C@H](O)[C@@H]1O
inactive: Potency (C33A) | Potency (CASKI) | Potency (Es-2) | Potency (HeLa) | Potency (Hek293T) | Potency (JEG-3) | Potency (OV90) | Potency (PA-1) | Potency (SKOV3) | Potency (Tov-21-G) | Potency (Tov112D)

O=[N+]([O-])c1ccc(CNc2nc(NCc3cccc(C(F)(F)F)c3)nc3nc[nH]c23)cc1
inactive: outcome (NIH3T3) | Potency (C33A) | Potency (CAOV3) | Potency (CASKI) | Potency (Es-2) | Potency (HeLa) | Potency (Hek293T) | Potency (JEG-3) | Potency (PA-1) | Potency (SKOV3) | Potency (Tov-21-G) | Potency (Tov112D)

O=C(Nc1ccc2[nH]ncc2c1)C1CCC1
inactive: Potency (C33A) | Potency (CASKI) | Potency (Es-2) | Potency (HeLa) | Potency (Hek293T) | Potency (JEG-3) | Potency (OV90) | Potency (PA-1) | Potency (SKOV3) | Potency (Tov-21-G) | Potency (Tov112D)

CC1(C)[C@@H](O[C@H]2O[C@H](C(=O)O)[C@@H](O)[C@H](O)[C@H]2O[C@@H]2O[C@H](C(=O)O)[C@@H](O)[C@H](O)[C@H]2O)CC[C@]2(C)[C@H]3C(=O)C=C4[C@@H]5C[C@@](C)(C(=O)O)CC[C@]5(C)CC[C@@]4(C)[C@]3(C)CC[C@@H]12
inactive: Potency (C33A) | Potency (CAOV3) | Potency (CASKI) | Potency (Es-2) | Potency (HeLa) | Potency (Hek293T) | Potency (JEG-3) | Potency (OV90) | Potency (PA-1) | Potency (Tov-21-G) | Potency (Tov112D) | activity, negative = cell killing [1, 2] -9.84% | activity, negative = cell killing [1, 3] 5.57% | activity, negative = cell killing ([1]; at 46 µM (top of the series), tumour line A) -2.05% | activity, negative = cell killing [1, 4] 21.2%

Nc1ccc([N+](=O)[O-])cc1O
active: Potency (PA-1) 4.47 µM
inactive: Potency (C33A) | Potency (CAOV3) | Potency (HeLa) | Potency (Hek293T) | Potency (JEG-3) | Potency (Tov-21-G) | Potency (Tov112D) | Potency (astro)
